Values without a mark were called inactive.
How the values were obtained:
[1] = tested on: Falciformispora senegalensis CBS197.79; assay: growth relative to untreated control; higher = less inhibition, active = 20 or less
In short: (§1)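 In 96-well plates, suspended hyphal fragments of M. mycetomatis MM55 or F. senegalensis CBS197.79 were exposed to compound at 100 or 25 µM for 7 days at 37 °C. The suspension medium was colourless RPMI 1640 with L-glutamine and MOPS, adjusted to 68–72% transmission at 660 nm. Viability was measured with MTS (2 h, 490 nm) or resazurin (600 nm). Growth means metabolic activity compared with the untreated growth control after blank correction of both with medium plus dye.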

[2] = tested on: Madurella mycetomatis MM55; assay: as above
In short: as §1

Compound | growth ([1]; 25 µM) [%] | growth ([1]; 100 µM) [%] | growth ([2]; 25 µM) [%] | growth ([2]; 100 µM)
CC(C)(C)Nc1ncc2nc(Nc3cccc(C(F)(F)F)c3)n(CC3CCNCC3)c2n1 | 92.9 | 97.2 | 107 | 69.3%
CN(C)CCN1CCCN(c2ccnc3ccsc23)CC1 | 90.2 | 99.7 | 76 | 79.5%
Cc1cccnc1Nc1cn2cc(-c3ccnc(OC(C)C)n3)ccc2n1 | 101 | 91 | 36.1 | 6.2% (active)
C[C@H](Cn1cnc2c(N)ncnc21)OCP(=O)(O)O | 105 | 107 | 89.4 | 81.3%
O=c1c(Cl)c(OCc2ccc(Cl)nc2)cnn1-c1ccc(Cl)c(Cl)c1 | 92.2 | 103 | 61.7 | 62.1%
CCN(CC)C(=O)/C(C#N)=C/c1cc(O)c(O)c([N+](=O)[O-])c1 | 99 | 99.4 | 107 | 91.8%
CO[C@H]1C[C@@H]2CC[C@@H](C)[C@@](O)(O2)C(=O)C(=O)N2CCCC[C@H]2C(=O)O[C@H]([C@H](C)C[C@@H]2CC[C@@H](O)[C@H](OC)C2)CC(=O)[C@H](C)/C=C(\C)[C@@H](O)[C@@H](OC)C(=O)[C@H](C)C[C@H](C)/C=C/C=C/C=C/1C | 103 | 105 | 120 | 69.3%
CCSC1CCCCC1NCCn1c(=O)oc2cccnc21 (configuration not stated) | 91.3 | 90.9 | 37.9 | 93.1%

Reference: the supplement of paper PMC11172423
